PubChem BioAssay AID434973 (Sanford-Burnham Center for Chemical Genomics, 2010)
About 4,900 (1.5%) of roughly 330,000 compounds were called active. This is one part of a sample in which actives are shown more often than they occur.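 How the source made its calls: active means inhibition above about 50% at the single test dose (limit read from the data); inactive means the rest.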

Target: Sentrin-specific protease 7 (Homo sapiens) (UniProt Q9BQF6)
Experiment: SENP7 protease inhibitors, primary screen, biochemical, luminescence, uHTS (AID 434973);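 further: plate controls were DMSO with enzyme for no effect and no enzyme buffer wells for full effect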
Conditions: recombinant SENP7, Z-RLRGG-aminoluciferin luminescence, 40 min; at 5 µM; active compounds read high

inhibition, active:
Cc1cnc(NC(=O)c2ccccn2)s1 82.8%
O=C(Nc1ccc(F)cc1)c1cc2c(s1)CCCC2 87%
COC(=O)c1sc(NC(=O)c2ccc(OC)cc2OC)nc1C 101%
O=C(c1cnn2ccccc12)N1CCc2ccccc21 52.8%
CCn1nccc1C(=O)Nc1ccc(Cl)c(Cl)c1 63.8%
O=C(Nc1ccccc1Cl)c1ccc2nsnc2c1 50.7%
CC(=O)Nc1ccc(/C=N/NC(=O)c2cccs2)cc1 67.7%
Cc1cccc(Nc2nc(-c3ccccc3)cs2)n1 92.9%

inhibition, inactive:
O=C(O)/C=C/c1ccc2c(c1)OCCO2 2.14%
CC[C@]1(C(=O)OC)[C@H]2C(=O)N(Cc3ccccc3)C(=O)[C@H]2[C@H]2CN=C(SCc3ccc(C#N)cc3)N21 -3.53%
CC1CC(C)CN(CCC(=O)Nc2ccc3c(c2)CCC3)C1 (stereo unspecified) 5.5%
CCOC(=O)N1CCC(NC(=O)CN2C(=O)COc3ccc(C(C)(C)C)cc32)CC1 -10.5%
Cc1ccc(CN2CCN(/N=C/c3cccnc3)CC2)c(C)c1 4.31%
COc1ccc(C2CC(=O)C=C(NCC3CCCO3)C2)cc1 (stereo unspecified) 5.59%
CCN(CC(=O)Nc1ccccc1C(F)(F)F)C(=O)C1CCN(C(=O)Nc2ccccc2)CC1 3.1%
Cc1ccc(NC(=O)CN2CCc3ccccc3C2)cc1 -5.44%
Cc1ccc(Nc2nnc(SC(C)C(=O)NC3CC3)s2)cc1 (stereo unspecified) 7.35%
CCCc1cc(=O)oc2c(C)c(OCC(=O)NCc3ccccn3)ccc12 12.3%
CCCCN(C(=O)C1CCC1)c1c(N)n(Cc2ccccc2)c(=O)[nH]c1=O 5.98%
Cc1cnc(NC(=O)C2CCCC2)s1 0.0964%
COc1ccc(-c2csc(NC(=O)COC(=O)Cc3ccc(Cl)cc3Cl)n2)cc1 4.91%
Cc1cccc(C)c1NC(=O)CNC(=O)c1ccc2c(c1)OCCO2 -14.1%
Cc1ccc(S(=O)(=O)CCC(=O)Nc2nnc(CC(C)C)s2)cc1 10.9%
N#CCCN(C(=O)COC(=O)c1ccc2c(c1)OCCO2)c1ccccc1 3.84%
COc1cccc(C(=O)Nc2nnc(S(=O)(=O)N(C)c3ccccc3)s2)c1 2.47%
Cc1cccc(OCC(=O)Nc2ccc(NC(=O)c3ccco3)c(C)c2)c1 7.42%
NC(=O)Cc1nc2scc(-c3ccc(Cl)cc3)c2c(=O)[nH]1 -2.34%
CCCC(CNC(=O)COC(=O)C1=NNC(=O)CC1)c1ccc(Cl)cc1Cl (stereo unspecified) -4.17%
CC(OC(=O)c1cc2ccccc2[nH]1)C(=O)N(C)c1ccccc1 (stereo unspecified) -10.4%
CCCn1c(=O)c2c(C(F)(F)F)cc(-c3cccs3)nc2n(CCC)c1=O 3.7%
CC(C)c1ccc(S(=O)(=O)N2CCC3(CC2)OCCO3)cc1 3.85%
CC(C)(C)n1nc2c(c1NC(=O)c1cc3ccccc3o1)CSC2 6.18%
CCN1C(=O)c2cccc3c(S(=O)(=O)Nc4ccccc4O)ccc1c23 11.4%
O=C(Nc1ccc(Cl)cc1)/C(=C1\CCCN1)[N+](=O)[O-] 16.3%
COc1ccc(CC(=O)N2N=C(C)CC2(O)C(F)(F)F)cc1 (stereo unspecified) -2.12%
CCCCCc1ccc(-c2cn(Cc3ccc4ccccc4c3)nn2)cc1 -7.9%
Cn1nccc1NS(=O)(=O)c1ccc(F)cc1 4.62%
CCN(CC)C(=O)Cn1cc(S(=O)(=O)CC(=O)NCc2ccc3c(c2)OCO3)c2ccccc21 -2.79%
CCOC(=O)C(NC(=O)CC(C)C)(Nc1sc2c(c1C(N)=O)CCCC2)C(F)(F)F (stereo unspecified) -5.57%
CCNc1nc(N)nc(-c2cc(Cl)ccc2OC)n1 3.35%
COC(=O)c1ccc(NC(=O)Nc2ccc(C)cc2)cc1 -0.387%
O=C(CN1CCOC1=O)N1CCCC(Nc2ccc(F)c(F)c2)C1 (stereo unspecified) 1.33%
O=C(COC(=O)/C=C/c1cccc(Cl)c1)NCc1cccs1 15%
O=S(=O)(c1ccc(F)cc1)N1CCN(C(=S)NCc2ccco2)CC1 -0.183%
O=c1ccnc(Nc2ccc(Cl)cc2)[nH]1 3.66%
COc1cc(N=Cc2c(O)c3ccccc3oc2=O)c(OC)cc1Cl -0.159%
